# Experimental data from paper PMC5540273 (PLoS ONE, 2017).
# Key:
# Conditions in all cases: concentration: 1 μM, replicates: in singlicate; n = 1
# NEK7 = tested on: NEK7
# NEK9 = tested on: NEK9
# NIK = tested on: T1, NIK
# T1 construct: gene MAP3K14
# NIM1 = tested on: T2, NIM1
# T2 construct: gene MGC42105
# NLK = tested on: NLK
# OSR1 = tested on: T3, OSR1
# T3 construct: gene OXSR1
# PAK1 = tested on: PAK1
# PAK2 = tested on: PAK2
# PAK3 = tested on: PAK3
# PAK4 = tested on: PAK4
# PAK6 = tested on: PAK6
# PAK7 = tested on: PAK7
# PCTK1 = tested on: T4, PCTK1
# T4 construct: gene CDK16
# PCTK2 = tested on: T5, PCTK2
# T5 construct: gene CDK17
# PCTK3 = tested on: T6, PCTK3
# T6 construct: gene CDK18
# PDGFRA = tested on: PDGFRA
# PDGFRB = tested on: PDGFRB
# PDPK1 = tested on: PDPK1
# PFTAIRE2 = tested on: PFTAIRE2
# PFTK1 = tested on: T7, PFTK1
# T7 construct: gene CDK14
# 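Further: KINOMEscan kinase panel screen.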
SMILES,%Inh (NEK7) [%],%Inh (NEK9) [%],%Inh (NIK) [%],%Inh (NIM1) [%],%Inh (NLK) [%],%Inh (OSR1) [%],%Inh (PAK1) [%],%Inh (PAK2) [%],%Inh (PAK3) [%],%Inh (PAK4) [%],%Inh (PAK6) [%],%Inh (PAK7) [%],%Inh (PCTK1) [%],%Inh (PCTK2) [%],%Inh (PCTK3) [%],%Inh (PDGFRA) [%],%Inh (PDGFRB) [%],%Inh (PDPK1) [%],%Inh (PFTAIRE2) [%],%Inh (PFTK1) [%]
Cl.O=C(Nc1cccc(-c2nn3ncccc3c2-c2ccnc(Nc3cccnc3)n2)c1)c1c(F)cccc1F [GSK312879],7,0,24,11,15,23,15,19,9,0,0,10,1,0,0,0,77,28,22,9
Cc1ccc(NC(=O)Nc2cc(C(C)(C)C)nn2-c2ccccc2)cc1 [GSK1014915],6,0,35,3,14,0,0,2,76,0,0,0,6,0,27,36,98.9,0,10,9
Cc1cccc(-c2nc(Nc3ccc4[nH]ncc4c3)c3ccccc3n2)n1 [GW857175],5,0,11,30,1,25,0,2,0,6,4,0,23,2,15,19,0,39,0,9
O=C1NC(=O)C(N2CCc3ccccc32)=C1c1ccccc1Cl [SB-373598],0,13,0,16,2,63,10,10,100,0,55,0,3,1,17,0,4,32,9,0
COc1cc(Nc2nccc(N3CCC(NC(=O)Nc4cc(C)ccc4C)C3)n2)cc(OC)c1OC (stereo not drawn) [GSK1379762],54,32,32,27,0,9,11,4,29,0,0,0,9,24,33,8,42,11,24,21
Cc1cccc(-c2nc(-c3ccc(S(C)(=O)=O)cc3)sc2-c2ccnc(NCCc3ccccc3)c2)c1,0,0,0,0,11,0,18,20,0,1,5,5,15,3,0,89,100,17,5,0
Cc1csc(-c2nc(Nc3ccncc3)c3ccccc3n2)n1 [GW869640],0,16,32,40,64,17,12,56,28,9,0,8,20,0,12,36,0,0,21,5
O=C(Nc1n[nH]c2nc(-c3nccs3)c(Br)cc12)C1CCCC1 [SB-742609],5,0,33,0,31,7,16,21,17,0,0,0,48,47,50,0,27,0,7,26
Fc1cc(Cl)ccc1Nc1ccnc2cc(I)ccc12 [GW551191],0,5,7,19,59,6,18,9,14,0,0,0,4,0,0,9,88,0,9,4
